# Source: PubChem
# The list is not random: actives were taken first. Their share in the collection is about 3.1%.
# TRPM1 prom inh: inhibitors of MITF-driven TRPM1 promoter in melanoma cells; SK-MEL-5 TRPM1 promoter luciferase, 24 h; inhibition, % at 12.5 µM; 0.83% of 330,000 active; AID 488899;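 active = mean inhibition across replicates of 60% or more, whatever share of single replicates reaches that level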
# Peg3 promoter: inhibitors of Peg3 promoter | HeLa PEG-Prom luciferase reporter, luminescence, overnight | inhibition, % at 20 µM | 1.7% of 360,000 active | AID 588405;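 active = inhibition of at least 50% at 20 µM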
# HIF-2a inh: HIF-2a inhibition; 786-0 RCC cells HIF-2a reporter, luciferase luminescence, overnight; inhibition, % at 18.8 µM; 0.72% of 360,000 active;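 active = inhibition of the luminescence signal of 40% or more relative to plate controls, in a single-dose primary screen at 18.75 µM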
# ABHD5 PLIN5 PPI: ABHD5-PLIN5 protein interaction inhibition; Q00G26+Q8WTS1; Split G. princeps luciferase complementation, luminescence, 4 h; inhibition, % at 4 µM; 0.78% of 360,000 active;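 active = inhibition above the mean inhibition across every tested compound plus 3 SD, cut at about 22% in these data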;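 note: 0% = DMSO only wells and the 100% control is not disclosed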
# Target sequence (Q00G26 whole entry, looked up): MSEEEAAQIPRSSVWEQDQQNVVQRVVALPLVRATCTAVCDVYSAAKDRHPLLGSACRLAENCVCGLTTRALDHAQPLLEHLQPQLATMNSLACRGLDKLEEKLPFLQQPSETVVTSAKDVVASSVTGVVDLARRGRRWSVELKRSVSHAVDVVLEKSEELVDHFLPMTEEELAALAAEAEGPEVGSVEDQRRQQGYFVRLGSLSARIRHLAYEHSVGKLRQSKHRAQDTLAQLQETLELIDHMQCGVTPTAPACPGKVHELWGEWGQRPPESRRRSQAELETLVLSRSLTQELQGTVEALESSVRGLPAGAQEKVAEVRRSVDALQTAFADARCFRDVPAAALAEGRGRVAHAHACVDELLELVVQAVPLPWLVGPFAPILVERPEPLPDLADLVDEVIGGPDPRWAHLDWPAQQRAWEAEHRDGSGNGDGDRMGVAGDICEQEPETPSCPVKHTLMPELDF
# Target sequence (Q8WTS1 whole entry, looked up): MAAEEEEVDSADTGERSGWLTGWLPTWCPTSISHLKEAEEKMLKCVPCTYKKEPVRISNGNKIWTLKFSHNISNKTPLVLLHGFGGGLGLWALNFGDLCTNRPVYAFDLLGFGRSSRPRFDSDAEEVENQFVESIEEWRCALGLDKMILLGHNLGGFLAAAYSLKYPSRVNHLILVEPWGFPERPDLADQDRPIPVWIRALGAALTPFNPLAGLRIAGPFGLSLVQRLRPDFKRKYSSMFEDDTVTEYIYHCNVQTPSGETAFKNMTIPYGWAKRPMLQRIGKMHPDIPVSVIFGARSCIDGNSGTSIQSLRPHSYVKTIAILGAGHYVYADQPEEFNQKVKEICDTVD
# KKLEB tox: counter-screen for CF NF-kB inhibitors: cytotoxicity | KKLEB CF airway cells viability, ATPlite luminescence, overnight; active compounds read low; cells stimulated with P. aeruginosa culture filtrate | activity change (cytotoxicity), % at 5 µM | 0.36% of 360,000 active | AID 602141;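 active = corrected activity change at or below -50% at 5 µM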
# CF NFkB block: inhibitors of cystic fibrosis induced NF-kB; KKLEB NF-kB-GFP reporter, PAF-induced, GFP fluorescence overnight; inhibition, % at 5 µM; 0.86% of 360,000 active; AID 588850;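 active = at least 50% inhibition at 5 µM, scaled per plate between neutral and stimulator controls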;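 note: PAF is a Pseudomonas aeruginosa culture filtrate used as stimulus; plate controls were PAF-stimulated DMSO wells for no effect and unstimulated DMSO wells for full effect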
# ABHD5 PLIN5 conf: confirmation of human ABHD5-PLIN5 interaction inhibitors; shares compounds with ABHD5 PLIN5 PPI; biochemical ABHD5-PLIN5 interaction, luminescence; inhibition, % at 4 µM; 67% of 2,200 active; AID 651612; in the data active = inhibition above about 23%;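 note: 0% = DMSO vehicle wells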
# HNF4 counter: counter-screen for ABHD5-PLIN5 inhibitors: HNF4 split-luciferase; shares compounds with ABHD5 PLIN5 PPI; HNF4 dimerization, luminescence, biochemical; inhibition, % at 4 µM; 77% of 2,200 active;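 active = mean inhibition across replicate wells exceeding the computed hit threshold, cut at about 13% in these data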;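 note: light from luciferase halves that rejoin when HNF4 fusion proteins dimerize; 0% = DMSO only wells and the 100% control is not given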
# * marks the source's active call; other numbers are inactive results; nt = no result given.
SMILES,TRPM1 prom inh,Peg3 promoter,HIF-2a inh,ABHD5 PLIN5 PPI,KKLEB tox,CF NFkB block,ABHD5 PLIN5 conf,HNF4 counter
Cc1ccc2nc(-c3ccco3)c(Cc3cccc(F)c3)n2c1,nt,-131,-179,56*,-4,1,11,20*
COC(=O)CC1=NN(c2nc3ccccc3s2)C(=O)/C1=C/N(C)C,-8,-5,-24,1,4,-2,nt,nt
CCCc1cc(CN2CCOCC2)c(O)c(CN2CCOCC2)c1O,1,-1,6,25*,4,-1,63*,100*
Cc1oc(-c2ccc(Cl)cc2)cc1-c1nn2c(-c3ccoc3C)nnc2s1,12,3,-5,24*,-17,3,13,17*
CN(C)CCOc1ccc(-c2c(-c3ccccc3)sc3ccccc23)cc1,61*,100*,24,29*,-89*,82*,18,-4
C=Cc1ccc(Cn2c(C)c(C(=O)NCc3cccc(C)c3)sc2=O)cc1,nt,21,-2,-7,5,1,nt,nt
CCC1(c2ccc(F)cc2)NC(=O)N(CC(=O)Nc2cccc(S(=O)(=O)N3CCCCC3)c2)C1=O (stereo not given),7,14,7,-7,10,5,nt,nt
CCCc1nc(C)c2c(=O)[nH]c(-c3cc(S(=O)(=O)N4CCN(CC)CC4)ccc3OCC)nn12,3,10,-9,62*,-2,-6,68*,29*
CN(C)CCCN(C(=O)COc1ccc(Cl)cc1)c1nc2ccc(F)cc2s1,-2,-56,-55,27*,-2,22,13,3
CCCN(CC1CC1)C(=S)NC(=O)c1cc(Br)ccc1Cl,-1,9,5,24*,27,-35,2,-7
Cc1ccc([N+](=O)[O-])cc1NC(=O)CSc1nncn1-c1ccccn1,6,6,8,24*,1,4,-2,5
Cc1ccc(NC(=O)C2(C)CCCN(C(C)C)C2)cc1C (stereo not given),nt,1,7,6,7,-5,nt,nt
CCCc1ccc(C2C3=C(CC(C)(C)CC3=O)NC3=C2C(=O)c2ccccc23)cc1 (stereo not given),5,56*,-16,42*,-10,-1,66*,75*
COC(=O)CC1SC(=O)NC1=O (stereo not given),-7,12,15,39*,2,10,0,1
CN(C)S(=O)(=O)c1ccc(N2CCCC2)c(C(=O)OCC(=O)N2CCN(c3ccccc3)CC2)c1,8,13,-28,8,-2,12,nt,nt
Cn1nnc2cc(C(=O)N3CCN(c4ccccn4)CC3)ccc21,-5,6,9,4,13,-19,nt,nt
O=C(Cc1cccc([N+](=O)[O-])c1)Nc1ccc(C(=O)N2CCCCC2)cc1,-9,4,-9,25*,-18,22,5,4
O=C(c1ccc(N2CCOCC2)c([N+](=O)[O-])c1)N1CCCC(C(F)(F)F)C1 (stereo not given),-5,-7,2,-4,15,-13,nt,nt
O=C1/C(=C\c2ccco2)CCC/C1=C\c1ccco1,-46,-413,-236,49*,10,-22,56*,82*
CC(=O)Nc1ccc(C2=NNC(=Nc3ccc(S(=O)(=O)N4CCOCC4)cc3)SC2)cc1,17,-9,3,75*,13,-13,59*,79*
Cc1c(CC(=O)NCCCCCC(=O)O)c(=O)oc2cc3c(cc12)CCC(C)(C)O3,-4,9,12,8,7,14,nt,nt
CCOC(=O)[C@@H]1[C@H]2COc3cc(OC)ccc3[C@H]2N2C(=O)N(c3cccc(F)c3)C(=O)[C@@]12C,-9,8,-7,-8,25,-20,nt,nt
Cc1sc2ncn(CC(=O)NCc3ccco3)c(=O)c2c1-c1ccc(F)cc1,-6,12,7,29*,-39,30,56*,62*
Cc1ccsc1/C=N/NC(=O)c1ccncc1,-4,16,-2,-1,3,-1,nt,nt
CCOC(=O)c1c(C)[nH]c(C)c1C(=O)COC(=O)/C=C/c1ccccc1[N+](=O)[O-],15,3,1,3,9,-9,nt,nt
SMILES,TRPM1 prom inh,Peg3 promoter,HIF-2a inh,ABHD5 PLIN5 PPI,KKLEB tox,CF NFkB block,ABHD5 PLIN5 conf,HNF4 counter
O=C(NCc1ccccc1)C(c1ccc(-c2ccccc2)cc1)n1c(=O)c(-c2ccco2)nc2ccccc21 (stereo not given),nt,nt,-21,87*,nt,nt,75*,14*
COc1cccc(C(=O)Oc2ccccc2/C=C\C(=O)c2cc3ccccc3o2)c1,20,105*,-121,83*,-13,-1,99*,101*
Cc1ccc(/C=C/C(=O)N2CCc3ccccc32)o1,-50,-133,-209,24*,-2,-6,16,50*
O=C(COc1ccccc1/C=C\c1[nH]c(=O)[nH]c(=O)c1[N+](=O)[O-])Nc1ccccc1,3,-38,-28,30*,6,21,87*,84*
CC(=O)N1CCN(C(=O)c2cccc(S(=O)(=O)N3CCOCC3)c2)CC1,-3,-22,8,4,-2,-28,nt,nt
CC(Sc1nncs1)C(=O)NC1CCCCC1C (stereo not given),3,-6,15,-3,-6,-5,nt,nt
COc1ccccc1-n1c(SCC(=O)NC(C)(C)C)nc(O)c(Cc2ccccc2)c1=O,-9,6,14,-4,6,-20,nt,nt
Cc1cccc(C)c1NC(=O)C(c1ccc(-c2ccccc2)cc1)n1c(=O)c(-c2ccco2)nc2ccccc21 (stereo not given),nt,nt,-10,90*,nt,nt,96*,27*
Cc1ccccc1CS(=O)(=O)c1nnc([C@H](Cc2ccccc2)NC(=O)OC(C)(C)C)o1,83*,104*,21,43*,-24,72*,57*,105*
CC1CCCN(S(=O)(=O)c2ccc(NC(=O)CNC3CCCC3)cc2)C1 (stereo not given),-9,12,25,-8,11,-25,nt,nt
O=[N+]([O-])c1ccc(C2=Nn3c(Cn4nnc5ccccc54)nnc3SC2)cc1,1,15,13,-1,1,-8,nt,nt
O=C1CC(Sc2nnnn2-c2ccccc2)C(=O)N1c1cccc(Cl)c1 (stereo not given),16,116*,40,37*,-15,45,62*,104*
O=C(Nc1cccnc1)NC1CCCCC1,-9,9,-8,-5,6,-9,nt,nt
Cc1sc2ncnc(SCC(=O)N3CCC(c4noc5ccc(F)cc45)CC3)c2c1C,-3,-7,-1,3,-11,-3,nt,nt
